The values below come from PubChem BioAssay.

Assay [1] can be described thus: small molecules captured by biotinylated probe aFSTL3 – biochemical, small-molecule microarray, fluorescence 635/667, stem cell growth factor project, primary screen (AID 1064).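 Note: measures binding of the biotinylated anti-FSTL3 antibody to printed compounds.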 Conditions: higher = more signal.
Assay [2] in a line: binders from COS7 lysate, DM2A8 probe, primary screen, torsin A project, cell lysate, small-molecule microarray, fluorescence 635/667 (AID 1065). Particulars: higher = more signal, COS7 lysate expressing mutant human TOR1A.
Assay [3] in a line: small molecules captured by biotinylated probe aFGF2 – biochemical, small-molecule microarray, fluorescence 635/667, stem cell growth factor project, primary screen (AID 1067).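 Note: measures binding of biotinylated aFGF2 protein to printed compounds on slides; z-score merges feature fluorescence and signal-to-noise across triplicate slides.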 Conditions: higher = more signal.
Assay [4] is described as follows: small molecules captured by biotinylated probe aFGF10 – biochemical, small-molecule microarray, fluorescence 635/667, stem cell growth factor project, primary screen (AID 1071).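 Note: score merges 667 nm spot intensity and signal to noise from triplicate slides.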 Particulars: higher = more signal.
Assay [5] concerns the target Neurogenic locus notch homolog protein 2 (Homo sapiens) (UniProt Q04721). Put plainly: small molecules binding Notch2 protein – biochemical, small-molecule microarray, 635 nm fluorescence, stem cell growth factors, primary screen (AID 1073). Conditions: higher = more signal.
Assay [6] addresses Pro-neuregulin-1, membrane-bound isoform (Homo sapiens) (UniProt Q02297). The assay is described as follows: small molecules binding neuregulin-1 protein – biochemical, small-molecule microarray, fluorescence 635/667, psychiatric disease protein project, primary screen (AID 1075).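 Note: score combines 667 nm spot fluorescence with signal to noise.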 Conditions: NRG1 binding, 635 nm fluorescence, higher = more signal.
For assay [7], the system named is Neuregulin-1 EGF-like domain. Put plainly: small molecules binding NRG1 EGF domain – biochemical, small-molecule microarray, 635 nm fluorescence, primary screen (AID 1081).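 Note: binding of the protein to compounds printed on small-molecule microarray slides.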 Particulars: higher = more signal.
A short description of assay [8]: FRG1 expression reporter modulators in myotubes – cell-based, C2C12 myotubes, firefly/Renilla luciferase, luminescence, FRG1 inhibition for FSHD, primary screen (AID 1084). Conditions: FRG1 promoter luciferase, higher = more signal, called active from +8 up or from −8 down.
Assay [9] can be described thus: small molecules captured by biotinylated probe aFST – biochemical, small-molecule microarray, fluorescence 635/667, stem cell growth factor project, primary screen (AID 1086).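 Note: score merges 667 nm fluorescence with signal-to-noise of each printed compound spot.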 Conditions: higher = more signal.
The nature of assay [10]: binders of probe aHhip on microarray, primary screen, stem cell growth factor project, biochemical, small-molecule microarray, fluorescence 635/667 (AID 1087).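 Note: score merges spot fluorescence at 667nm with spot signal to noise ratio.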 Conditions: higher = more signal.
The test system of assay [11] is PRMT1 (protein arginine N-methyltransferase 1). Put plainly: small molecules binding arginine methyltransferase PRMT1 – biochemical, small-molecule microarray, 635 nm fluorescence, primary screen (AID 1088).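 Note: binding of Prmt1 protein to compounds spotted on small-molecule microarray slides.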 Conditions: higher = more signal.
The nature of assay [12]: growth effects on S. cerevisiae YJM789 – YJM789 clinical isolate, OD600, 24 h, basal, primary screen (AID 1089).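 Note: growth of clinical yeast isolate S. cerevisiae YJM 789 seeded 1000 cells per well; test concentration not given here.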 Particulars: higher = more signal, called active from +8 up or from −8 down.
Assay [13] in a line: S. pombe growth modifiers, basal conditions – strain 972, OD600, 24 h, no modulator, primary screen (AID 1090).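 Note: basal condition with compound alone and no growth modifier present; test concentration not given here.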 Conditions: S. pombe 972 growth, higher = more signal, called active from +8 up or from −8 down.
A short description of assay [14]: budding yeast growth modifiers under rapamycin – strain BY4716, OD600, 96 h, primary screen (AID 1091). Note: test concentration not given here. Particulars: S. cerevisiae BY4716 + rapamycin, higher = more signal, called active from +8 up or from −8 down.
Assay [15] has as its target Torsin-1A-interacting protein 2 (Homo sapiens) (UniProt Q8NFQ8). The assay is described as follows: small molecules binding lysate-expressed LULL1 – cell lysate, human LULL1 lysate, 635/667 nm fluorescence, primary screen (AID 1092).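 Note: probe is lysate of COS7 cells overexpressing human LULL1; score merges per-feature 667 nm fluorescence with signal-to-noise.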 Particulars: small-molecule microarray, hLULL1 lysate binding, 635 nm fluorescence; higher = more signal.
Assay [16] is described as follows: optical density change of DRC41 E. coli – strain DRC41, OD650, 24 h, E. coli filamentation project, primary screen (AID 1093).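 Note: MC1000 strain lacking acrAB efflux and sulA so SOS filamentation is blocked; test concentration not given here.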 Particulars: E. coli DRC41 growth, higher = more signal, called active from +8 up or from −8 down.
The nature of assay [17]: probe aLefty2 binding to arrayed compounds – biochemical, biotinylated probe, 635/667 nm fluorescence, primary screen (AID 1094).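 Note: score merges spot fluorescence near 667 nm with spot signal-to-noise ratio.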 Particulars: small-molecule microarray, higher = more signal.
The test system of assay [18] is Noggin (protein binding on small-molecule microarray). The assay is described as follows: small molecules binding Noggin protein – biochemical, 635/667 nm fluorescence, primary screen (AID 1095).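 Note: score merges 667 nm feature fluorescence with signal to noise over triplicate slides.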 Conditions: 635 nm fluorescence, higher = more signal.
Assay [19] has as its target Neurogenic locus notch homolog protein 3 (Homo sapiens) (UniProt Q9UM47). The assay is described as follows: small molecules binding NOTCH3 protein – biochemical, 635/667 nm fluorescence, primary screen (AID 1096). Particulars: small-molecule microarray, 635 nm fluorescence, higher = more signal.
Assay [20] can be described thus: probe aEGFR binding to arrayed compounds – biochemical, biotinylated probe, 635/667 nm fluorescence, primary screen (AID 1097).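 Note: probe is a biotinylated anti-EGFR antibody binding compounds printed on slides; score combines fluorescence near 667 nm and signal to noise of each spot.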 Conditions: small-molecule microarray, higher = more signal.

Activity calls are given as the source filed them.

Pro-neuregulin-1, membrane-bound isoform (Homo sapiens), sequence (Q02297 whole entry, looked up, the tested form may be a part, canonical isoform): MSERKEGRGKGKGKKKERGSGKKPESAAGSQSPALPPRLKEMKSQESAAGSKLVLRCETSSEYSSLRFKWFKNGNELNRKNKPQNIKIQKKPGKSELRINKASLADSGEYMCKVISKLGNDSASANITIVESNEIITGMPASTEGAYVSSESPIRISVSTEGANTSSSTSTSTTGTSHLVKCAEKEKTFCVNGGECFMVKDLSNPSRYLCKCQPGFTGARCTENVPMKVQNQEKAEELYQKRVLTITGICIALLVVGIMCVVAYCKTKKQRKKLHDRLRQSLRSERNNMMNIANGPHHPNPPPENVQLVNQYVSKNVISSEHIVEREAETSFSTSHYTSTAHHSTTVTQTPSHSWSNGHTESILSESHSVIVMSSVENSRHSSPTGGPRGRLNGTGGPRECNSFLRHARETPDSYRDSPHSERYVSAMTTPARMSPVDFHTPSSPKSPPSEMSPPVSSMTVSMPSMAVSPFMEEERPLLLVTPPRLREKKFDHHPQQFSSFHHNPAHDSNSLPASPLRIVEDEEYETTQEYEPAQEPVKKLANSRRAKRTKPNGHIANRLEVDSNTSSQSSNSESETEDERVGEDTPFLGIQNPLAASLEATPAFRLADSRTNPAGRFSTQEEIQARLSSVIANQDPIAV
Neurogenic locus notch homolog protein 3 (Homo sapiens), sequence (Q9UM47 whole entry, looked up): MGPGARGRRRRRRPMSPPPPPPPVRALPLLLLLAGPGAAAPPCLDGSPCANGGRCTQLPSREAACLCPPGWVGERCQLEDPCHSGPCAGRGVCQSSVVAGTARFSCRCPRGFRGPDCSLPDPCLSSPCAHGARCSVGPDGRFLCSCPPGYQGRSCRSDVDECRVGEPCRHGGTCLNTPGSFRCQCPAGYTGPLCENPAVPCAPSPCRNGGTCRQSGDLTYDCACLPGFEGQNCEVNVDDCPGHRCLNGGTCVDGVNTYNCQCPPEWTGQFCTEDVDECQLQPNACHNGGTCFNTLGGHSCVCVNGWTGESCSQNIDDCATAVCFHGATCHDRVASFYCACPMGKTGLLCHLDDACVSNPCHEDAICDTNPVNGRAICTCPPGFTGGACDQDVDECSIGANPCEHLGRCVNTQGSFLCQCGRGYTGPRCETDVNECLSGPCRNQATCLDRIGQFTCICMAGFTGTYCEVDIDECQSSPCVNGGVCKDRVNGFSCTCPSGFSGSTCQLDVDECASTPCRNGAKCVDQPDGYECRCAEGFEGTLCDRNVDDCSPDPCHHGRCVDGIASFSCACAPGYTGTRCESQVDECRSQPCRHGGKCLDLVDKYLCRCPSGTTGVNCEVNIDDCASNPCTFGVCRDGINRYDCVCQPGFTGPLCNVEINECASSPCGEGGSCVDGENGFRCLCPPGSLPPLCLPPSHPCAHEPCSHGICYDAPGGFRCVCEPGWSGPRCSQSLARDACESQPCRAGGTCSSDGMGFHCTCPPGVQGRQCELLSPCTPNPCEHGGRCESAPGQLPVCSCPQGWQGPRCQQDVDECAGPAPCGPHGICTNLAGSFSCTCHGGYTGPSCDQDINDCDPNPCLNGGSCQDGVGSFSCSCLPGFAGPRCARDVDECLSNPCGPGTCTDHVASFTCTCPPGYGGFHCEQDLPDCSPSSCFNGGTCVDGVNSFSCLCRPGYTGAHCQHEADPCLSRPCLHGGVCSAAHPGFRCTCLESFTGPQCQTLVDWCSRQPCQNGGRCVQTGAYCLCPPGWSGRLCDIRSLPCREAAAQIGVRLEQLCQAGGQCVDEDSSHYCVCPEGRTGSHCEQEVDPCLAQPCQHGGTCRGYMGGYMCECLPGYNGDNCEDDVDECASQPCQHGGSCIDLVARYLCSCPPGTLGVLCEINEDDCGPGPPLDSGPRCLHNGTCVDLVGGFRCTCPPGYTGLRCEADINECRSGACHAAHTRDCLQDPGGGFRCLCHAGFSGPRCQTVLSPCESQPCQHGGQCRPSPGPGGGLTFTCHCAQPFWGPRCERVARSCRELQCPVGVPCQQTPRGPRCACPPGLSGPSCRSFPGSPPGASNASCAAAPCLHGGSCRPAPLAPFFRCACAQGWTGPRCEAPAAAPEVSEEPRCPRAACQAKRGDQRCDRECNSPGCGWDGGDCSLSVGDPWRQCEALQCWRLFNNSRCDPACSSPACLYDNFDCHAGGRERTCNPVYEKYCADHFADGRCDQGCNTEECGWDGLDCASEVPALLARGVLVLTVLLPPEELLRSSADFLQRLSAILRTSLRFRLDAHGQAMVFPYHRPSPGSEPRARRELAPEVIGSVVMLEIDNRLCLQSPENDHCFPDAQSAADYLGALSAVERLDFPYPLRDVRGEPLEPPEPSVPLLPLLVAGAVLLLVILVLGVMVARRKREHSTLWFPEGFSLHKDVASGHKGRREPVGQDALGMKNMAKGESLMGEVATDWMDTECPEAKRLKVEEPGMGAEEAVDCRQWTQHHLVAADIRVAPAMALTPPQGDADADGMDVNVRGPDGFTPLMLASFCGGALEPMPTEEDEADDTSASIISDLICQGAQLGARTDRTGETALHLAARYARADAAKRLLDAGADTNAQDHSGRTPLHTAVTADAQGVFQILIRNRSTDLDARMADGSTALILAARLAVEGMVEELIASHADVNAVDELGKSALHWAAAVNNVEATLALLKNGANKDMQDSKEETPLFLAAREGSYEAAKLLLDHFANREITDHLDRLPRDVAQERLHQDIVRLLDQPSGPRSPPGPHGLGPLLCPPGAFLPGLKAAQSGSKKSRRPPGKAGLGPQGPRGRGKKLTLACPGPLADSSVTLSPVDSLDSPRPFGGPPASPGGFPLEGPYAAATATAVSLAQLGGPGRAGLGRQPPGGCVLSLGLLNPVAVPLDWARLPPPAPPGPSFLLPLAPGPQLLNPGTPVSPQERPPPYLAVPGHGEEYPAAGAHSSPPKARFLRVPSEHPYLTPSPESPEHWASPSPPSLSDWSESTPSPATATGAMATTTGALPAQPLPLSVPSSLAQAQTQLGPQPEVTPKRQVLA
Torsin-1A-interacting protein 2 (Homo sapiens), sequence (Q8NFQ8 whole entry, looked up): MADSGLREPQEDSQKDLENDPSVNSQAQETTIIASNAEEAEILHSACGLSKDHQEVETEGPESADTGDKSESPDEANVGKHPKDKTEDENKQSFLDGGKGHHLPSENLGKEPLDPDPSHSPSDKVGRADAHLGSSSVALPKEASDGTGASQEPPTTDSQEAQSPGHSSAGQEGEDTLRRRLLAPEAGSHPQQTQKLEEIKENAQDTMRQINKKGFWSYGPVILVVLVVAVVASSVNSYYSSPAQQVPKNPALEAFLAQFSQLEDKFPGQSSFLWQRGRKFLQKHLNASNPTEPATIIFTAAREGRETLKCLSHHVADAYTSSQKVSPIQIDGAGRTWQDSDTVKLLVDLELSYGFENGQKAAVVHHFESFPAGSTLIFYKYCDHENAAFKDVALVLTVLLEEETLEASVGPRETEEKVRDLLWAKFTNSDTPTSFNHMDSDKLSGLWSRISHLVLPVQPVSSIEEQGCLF

As for `CCCC=C(CCC)[C@@H](NC(=O)c1ccco1)c1ccc(C(=O)OC)cc1`, the composite z-score in assay [1] was determined as 0.0801; in assay [2], 0.127; in assay [3], 0.209; in assay [4], 0.72; in assay [5] it was 1.52; in assay [6], 1.65. The composite z-score in assay [7] was 1.2; in [9] it was 0.594; in assay [10], -0.0507; in assay [11] it was 0.997; in assay [15] it was 3.52; in [17], 0.198. Moreover, the composite z-score in assay [18] is 0.678; in assay [19] it was 1.06; in assay [20], -0.15. The z-score in assay [8] was 0.467 (inactive); in assay [12] it was 1.06 (inactive); in [13], 0.113 (inactive); in assay [14], 2.22 (inactive); in assay [16] it was -0.868 (inactive).

In the case of `CC(=O)NCCCC[C@@H]1NC(=O)[C@@H]2C[C@H](C(=O)NCCCCCC[N+](C)(C)C)[C@H](c3ccc(O)cc3)N2C1=O`, the composite z-score in assay [1] is 0.101; in assay [2] it was 0.437; in assay [3], -0.224; in [4], 0.204; in [5], 0.472; in assay [6] it was 0.148. Also, the composite z-score in assay [7] was 1.23; in assay [9], -0.0677; in assay [10], 0.0881; in assay [11] it was 0.914; in assay [15], 1.43; in [17], 0.104. The figures for the composite z-score in assay [18], in assay [19] and in assay [20] were 0.761, 0.157 and -0.476, respectively. Also, the z-score in assay [8] is 3.02 (inactive); in [12], 0.124 (inactive); in [13] it was -0.16 (inactive); in assay [14], 0.216 (inactive); in [16], -0.453 (inactive).

As for `CCC[C@@H]1C=C(C(=O)OCC)[C@H](c2ccccc2)N1S(=O)(=O)c1ccc(C)cc1`, the composite z-score in [1] is 0.483; in assay [2], 0.379; in assay [3], 0.137; in assay [4], 0.88; in assay [5], 1.66; in [6], 1.09. Besides, the composite z-score is 1.06 in assay [7]; 1.2 in assay [9]; -0.105 in [10]; 1.57 in [11]; 0.352 in [15]; 0.326 in assay [17]. In addition, the results for the composite z-score in [18], in assay [19] and in assay [20] were 0.0974, 1.08 and 0.21, respectively. The z-score is -1.56 (inactive) in assay [8]; 0.73 (inactive) in assay [12]; 1.67 (inactive) in [13]; 1.7 (inactive) in [14]; -0.209 (inactive) in assay [16].
